Experimental findings from PubChem BioAssay (NCI) are described below.

Compounds without any hit were thinned out: in the full panel of roughly 83,000, 20% have a hit.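 How to read the values: 0–100, growth inhibition (40 = 60% inhibited); 0, no net growth; -100 to 0, cell death (-40 = 40% of starting cells died; -100 = all dead).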 Values without a mark were called inactive. The source made the active and inactive calls. Rule for the calls: active = growth percent below 10; inactive = the rest.

Among the test systems are NCI-H23 lung; NCI-H226 lung; NCI-H322M lung; HOP-62 NSCLC; NCI-H460 lung; HOP-92 NSCLC; NCI-H522 lung; A549/ATCC NSCLC; 786-0 renal; COLO 205 colon.
Assay in all cases: NCI-60 one-dose screen, 48 h (100 = growth as untreated, 0 = no growth, -100 = all killed)
Settings in all cases: 10 µM unless noted

On to `C/C=C(\C)C(C(=O)NC1CCCCC1)N(C(=O)C1CCc2cc(F)ccc2O1)c1ccc([N+](=O)[O-])cc1` (stereo not drawn), for which the growth in the assay on NCI-H23 lung was 91.9%; in the assay on NCI-H226 lung, 72.5%; with NCI-H322M lung, 92.8%; in the assay on HOP-62 NSCLC, 87.3%; with NCI-H460 lung, 82.5%; in the assay on HOP-92 NSCLC, 92.6%. The growth was 81.9% in the assay on NCI-H522 lung, 79.1% in the assay on A549/ATCC NSCLC and 90.1% in the assay with 786-0 renal.
`CCN(CC)CCCC(C)Nc1cnc(C(=O)Nc2cc(C)cc3cccnc23)cn1` (stereo not drawn): the growth with NCI-H23 lung was 96.3%; with NCI-H226 lung, 60.4%; with NCI-H322M lung, 84.2%; in the assay with HOP-62 NSCLC it was 91.2%; with NCI-H460 lung, 79.5%; in the assay on HOP-92 NSCLC it was 51.4%. The growth with NCI-H522 lung was 96.8%; with A549/ATCC NSCLC, 72.8%; in the assay with 786-0 renal it was 88.2%; in the assay on COLO 205 colon, 37%.
`CCCCCCCCCC1=NC(C)(C)CN1C(C)(C)CO`: the growth is 89.1% in the assay with NCI-H23 lung; 105% in the assay with NCI-H226 lung; 89.4% in the assay with NCI-H322M lung; 100% in the assay with HOP-62 NSCLC; 105% in the assay on NCI-H460 lung; 91% in the assay on HOP-92 NSCLC. For the same compound, the growth with NCI-H522 lung was 80.9%; in the assay with A549/ATCC NSCLC, 99.6%; with 786-0 renal, 100%.
`COc1cc(C2=NOC(c3cc(OC)c(OC)c(OC)c3)C2)ccc1OCCCCOc1cc2c(cc1OC)C(=O)N1CCC[C@H]1C=N2` (stereo partly drawn): the growth was -15.9% (active) with NCI-H23 lung; 9.32% (active) in the assay on NCI-H226 lung; -6.38% (active) with NCI-H322M lung; 9.48% (active) with HOP-62 NSCLC; -29.6% (active) in the assay with NCI-H460 lung; -29.3% (active) in the assay with HOP-92 NSCLC. Moreover, the growth in the assay with NCI-H522 lung was -41.7% (active); with A549/ATCC NSCLC, 6.75% (active); with 786-0 renal, -4.62% (active).
Take `COc1ccc(-c2cnc3ccnn3c2-c2cc(OC)c(OC)c(OC)c2)cc1`: the growth was 42.7% with NCI-H23 lung; 65.5% with NCI-H226 lung; 55.8% in the assay on NCI-H322M lung; 40% with HOP-62 NSCLC; 11.1% with NCI-H460 lung; 103% in the assay on HOP-92 NSCLC. The growth in the assay on NCI-H522 lung is 10.1%; in the assay with A549/ATCC NSCLC, 46.8%; with 786-0 renal, 40.3%.
Take `O=C(c1ccccc1)N(CCCCl)C(=O)N(CCCCl)C(=O)c1ccccc1`: the growth was 83.1% in the assay on NCI-H23 lung; 94.9% with NCI-H226 lung; 92.9% with NCI-H322M lung; 86.7% in the assay with HOP-62 NSCLC; 108% with NCI-H460 lung; 70.1% in the assay on HOP-92 NSCLC. Also, the values for the growth in the assay on NCI-H522 lung, in the assay with A549/ATCC NSCLC and in the assay on 786-0 renal were 88.1%, 87.7% and 94.6%, respectively.
Regarding `Brc1cccc(-n2ncc3c(Nc4ccc(-c5nnc(-c6ccccc6)o5)cc4)ncnc32)c1`, the growth was 94.5% with NCI-H23 lung; 90.2% with NCI-H226 lung; 104% in the assay on NCI-H322M lung; 89.6% in the assay on HOP-62 NSCLC; 109% with NCI-H460 lung; 104% with HOP-92 NSCLC. Further, the growth with NCI-H522 lung was 98.3%; in the assay with A549/ATCC NSCLC it was 109%; in the assay with 786-0 renal it was 104%.
For the compound `O=c1[nH]cnc2nc[nH]c12`, the growth with NCI-H23 lung was 113%; with NCI-H226 lung it was 98.9%; in the assay on NCI-H322M lung, 94.9%; in the assay with HOP-62 NSCLC, 106%; in the assay with NCI-H460 lung, 103%; in the assay with HOP-92 NSCLC, 104%. Also, the growth was 99.2% with NCI-H522 lung, 105% in the assay with A549/ATCC NSCLC, 114% in the assay with 786-0 renal and 112% in the assay with COLO 205 colon.
Regarding `CN(C)c1ccc(N2Cc3ccccc3OC3=C2C(=O)c2c(O)ccc(O)c2C3=O)cn1`, the growth in the assay with NCI-H23 lung is -36.7% (active); in the assay on NCI-H226 lung it was 6.21% (active); in the assay with NCI-H322M lung, -7.76% (active); in the assay with HOP-62 NSCLC, -45.8% (active); in the assay with NCI-H460 lung it was 1.55% (active); with HOP-92 NSCLC, -65.2% (active). Further, the growth in the assay on NCI-H522 lung is -54.2% (active); with A549/ATCC NSCLC it was -19.7% (active); with 786-0 renal, -88.9% (active).
As for `CCCCC(CCc1ccccn1)C(=O)c1ccccc1` (stereo not drawn), the growth with NCI-H23 lung is 98.8%; with NCI-H226 lung, 118%; in the assay with NCI-H322M lung, 103%; in the assay with HOP-62 NSCLC, 106%; in the assay with NCI-H460 lung it was 112%; in the assay on HOP-92 NSCLC it was 94.9%. Moreover, the growth is 131% in the assay on NCI-H522 lung, 111% in the assay with A549/ATCC NSCLC, 110% with 786-0 renal and 112% in the assay on COLO 205 colon.
Turning to `C[C@]12CCc3nc(Nc4ccc(O)cc4)sc3C1=CC[C@@H]1[C@@H]2CC[C@]2(C)/C(=N/NC(N)=S)CC[C@@H]12`, the growth was 1.05% (active) with NCI-H23 lung; 55.4% in the assay on NCI-H226 lung; 4.16% (active) with NCI-H322M lung; -24.5% (active) in the assay on HOP-62 NSCLC; -72% (active) in the assay on NCI-H460 lung; -19.3% (active) with HOP-92 NSCLC. Besides, the growth with NCI-H522 lung was -55.2% (active); in the assay on A549/ATCC NSCLC it was -26.7% (active); with 786-0 renal, -73.6% (active); in the assay with COLO 205 colon, -40.5% (active).
For `COc1c(C(=O)/C=C/c2ccc(C)o2)c(O)cc2occc12`, the growth in the assay on NCI-H23 lung is 79.5%; in the assay with NCI-H226 lung, 75.3%; in the assay on NCI-H322M lung, 97.2%; in the assay with HOP-62 NSCLC, 59.2%; in the assay on NCI-H460 lung, 70.1%; in the assay on HOP-92 NSCLC, 68%. Besides, the growth in the assay on NCI-H522 lung is 41.8%; with A549/ATCC NSCLC, 58.8%; in the assay on 786-0 renal, 99.1%; in the assay on COLO 205 colon, 104%.
Regarding `C#CC[C@@H]1C[C@]2(C)[C@H]3CC=C4[C@H]5[C@@H](C)[C@H](C)CC[C@]5(C(=O)NCCCCCCCCN)CC[C@@]4(C)[C@]3(C)CC[C@H]2C(C)(C)[C@H]1OC(C)=O`, the growth with NCI-H23 lung is 79.3%; in the assay with NCI-H226 lung, 94.6%; with NCI-H322M lung, 80.4%; with HOP-62 NSCLC it was 104%; with NCI-H460 lung it was -63.8% (active); with HOP-92 NSCLC it was 53.1%. Moreover, the growth with NCI-H522 lung is -1.25% (active); in the assay on A549/ATCC NSCLC, 46.5%; in the assay with 786-0 renal it was 80.6%; in the assay with COLO 205 colon, -23.4% (active).
`CCc1ccc(Nc2cc(C)c3ccc(O)cc3n2)cc1`: the growth in the assay with NCI-H23 lung is 90.4%; in the assay with NCI-H226 lung, 76.7%; with NCI-H322M lung, 82.9%; in the assay on HOP-62 NSCLC it was 88%; in the assay on NCI-H460 lung, 64.3%; in the assay on HOP-92 NSCLC, 74.4%. Moreover, the growth in the assay with NCI-H522 lung is 92.2%; in the assay with A549/ATCC NSCLC, 85%; in the assay with 786-0 renal it was 68.1%; with COLO 205 colon, -81.3% (active).
